# Experimental data published in PubChem BioAssay (Tox21).
# Inconclusive results are not listed. Entries that show only a call come without a potency. Active and inactive are the calls of the source. Calls come from the whole dose curve; as a rule, active = well fitted activation curve with a large enough effect in the signal ratio in the repeat runs (not every such curve was filed as active); inconclusive = weak or mixed curves, or effect the other way; inactive = no such curve, though single readings can be large or run the other way; the % refers to the signal ratio.
# Biological target: Peroxisome proliferator-activated receptor gamma (Homo sapiens) (UniProt P37231)
# Sequence (P37231 whole entry, looked up): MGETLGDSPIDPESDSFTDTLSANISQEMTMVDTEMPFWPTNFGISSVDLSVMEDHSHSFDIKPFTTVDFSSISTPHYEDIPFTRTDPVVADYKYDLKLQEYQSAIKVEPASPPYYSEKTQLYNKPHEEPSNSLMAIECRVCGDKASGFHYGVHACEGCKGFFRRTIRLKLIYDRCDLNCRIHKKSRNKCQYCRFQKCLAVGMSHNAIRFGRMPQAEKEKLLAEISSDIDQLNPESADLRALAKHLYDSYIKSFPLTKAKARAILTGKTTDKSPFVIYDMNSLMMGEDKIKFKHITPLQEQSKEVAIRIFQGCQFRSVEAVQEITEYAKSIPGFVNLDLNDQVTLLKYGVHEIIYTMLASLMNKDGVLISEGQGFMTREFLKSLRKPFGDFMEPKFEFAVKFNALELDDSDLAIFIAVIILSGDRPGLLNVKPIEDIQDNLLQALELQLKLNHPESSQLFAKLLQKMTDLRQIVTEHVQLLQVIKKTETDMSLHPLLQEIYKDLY
# Assay: qHTS assay to identify small molecule agonists of the peroxisome proliferator-activated receptor gamma (PPARg) signaling pathway (AID 743094)
# Details: HEK293H PPARg-UAS-bla, beta-lactamase FRET ratio, 17 h; series mostly up to 57 µM
# Excerpt: U.S. Tox21 Program National Center for Advancing Translational Sciences [NCATS] NIH Chemical Genomics Center [NCGC] U.S. Environmental Protection Agency [EPA] National Institutes of Environmental Health Sciences [NIEHS] National Toxicology Program [NTP] U.S. Food and Drug Administration [FDA] Tox21 Assay Overview: The peroxisome proliferator-activated receptors (PPARs) are lipid-activated transcription factors of the nuclear receptor superfamily with three distinct subtypes namely PPAR alpha, PPAR delta (also called PPAR beta) and PPAR gamma (PPARg). All these subtypes heterodimerize with Retinoid X receptor (RXR) and these heterodimers regulate transcription of various genes. PPAR-gamma receptor (glitazone receptor) is involved in the regulation of glucose and lipid metabolism. To identify the compounds that activate PPAR-gamma signaling, GeneBLAzer PPAR gamma UAS-bla HEK293H cell line (Invitrogen, Carlsbad, CA, USA) containing a beta-lactamase reporter gene under control of the control of an upstream activator sequence (UAS) stably integrated into HEK293H cells was used to screen Tox21 compound library.
# Tox21 Assay Protocol Summary: PPARg-bla cells were dispensed at 3000 cells/6uL/well in 1536-well black wall/clear bottom plates using a Multidrop Combi (Thermo Fisher Scientific, Waltham, MA) dispenser. After the assay plates were incubated at 37C and 5% CO2 for 5 h, 23 nL of compounds dissolved in DMSO, positive controls or DMSO only was transferred to the assay plate by a Pintool station (Kalypsys, San Diego, CA). The assay plates were incubated at 37C for 17 h. After 1 uL of LiveBLAzerTM B/G FRET substrate was added using a Bioraptr Flying Reagent Dispenser (FRD) workstation (Beckman Coulter, Indianapolis, IN, USA), the plates were incubated at room temperature for 1 h, and fluorescence intensity was measured by an Envision plate reader (PerkinElmer, Shelton, CT).
# Potency is the fitted concentration of half-maximal effect.
row,Structure (SMILES),Potency
1,CCN1C(=O)c2ccccc2C1Nc1ccc(OCCN2CCCCC2)cc1 (stereo not given),inactive
2,CNc1ccc([N+](=O)[O-])cc1,inactive
3,CC(C)OC(=O)C(O)(CC(=O)O)CC(=O)O,inactive
4,CC1(C)CC(O)CC(C)(C)N1,inactive
5,O=C(O)c1cc(=O)c2ccccc2o1,inactive
6,COc1ccc2cc1Oc1ccc(cc1)C[C@H]1c3c(cc4c(c3Oc3cc5c(cc3OC)CCN(C)[C@@H]5C2)OCO4)CCN1C,inactive
7,CC(C)(c1cc(Br)c(OCC(Br)CBr)c(Br)c1)c1cc(Br)c(OCC(Br)CBr)c(Br)c1 (stereo not given),inactive
8,O=C(O)c1ccc2cc(C(=O)O)ccc2c1,inactive
9,NC(=O)c1cccc([N+](=O)[O-])c1,inactive
10,Cc1cccc2cccnc12,inactive
11,Cc1ccc(N/N=c2\c(=O)cc/c(=N\Nc3ccc(S(=O)(=O)O)cc3)c2=O)c(C)c1,inactive
12,CN(C)c1ccc(C(=C2C=CC(=[N+](C)C)C=C2)c2ccc(N(C)C)cc2)cc1,8.49 µM (active)
13,O=[N+]([O-])c1ccc(O)cc1C(F)(F)F,inactive
14,Cc1c(F)c(N2CCNC(C)C2)cc2c1c(=O)c(C(=O)O)cn2C1CC1 (stereo not given),inactive
15,O=S(=O)(O)c1ccc(N=Nc2c(O)ccc3ccccc23)cc1,inactive
16,C=CC(=O)Nc1cc2c(Nc3ccc(F)c(Cl)c3)ncnc2cc1OCCCN1CCOCC1,inactive
17,CC(C)CCCCCOC(=O)CCS,inactive
18,CCO[C@@H]1O[C@H](C(COCc2ccccc2)OCc2ccccc2)[C@H](OCc2ccccc2)[C@H]1O (stereo not given in full),inactive
19,Clc1sc(Cl)c(Cl)c1Cl,inactive
20,ClCCl,inactive

row,Structure (SMILES),Potency
1,OC12N=C(c3ccccc3)SC1Cc1cc(Cl)ccc12 (stereo not given),inactive
2,NC(=S)NC(N)=S,inactive
3,CCCCCCCCCCOC(=O)c1ccccc1C(=O)OCCCCCCCC,inactive
4,Cc1cccc(C(=O)O)c1O,inactive
5,CCOC(=O)NNc1ccc(N(CC)CC(C)O)nn1 (stereo not given),inactive
6,Cc1cc(C(C)(C)C)c(O)c(C)c1Cn1c(=O)n(Cc2c(C)cc(C(C)(C)C)c(O)c2C)c(=O)n(Cc2c(C)cc(C(C)(C)C)c(O)c2C)c1=O,inactive
7,CC(C)CCOC(=O)/C=C/c1ccccc1,inactive
8,COC(=O)c1ccccc1C,inactive
9,c1ccc(SSc2ccccc2)cc1,inactive
10,CC(C(=O)O)c1ccc2c(c1)[nH]c1ccc(Cl)cc12 (stereo not given),inactive
11,O=C(Nc1ccc2c(O)c(N=Nc3ccc(N=Nc4ccc(S(=O)(=O)O)cc4)cc3)c(S(=O)(=O)O)cc2c1)c1ccccc1,inactive
12,CCCCC/C=C\C/C=C\CCCCCCCC(=O)O,inactive
13,CCCCOC(=O)CO,inactive
14,c1cnccn1,inactive
15,CC(=O)Oc1cc2c(s1)CCN(C(C(=O)C1CC1)c1ccccc1F)C2 (stereo not given),inactive
16,CCCCCC(C)OC(=O)COc1ccc(Cl)c2cccnc12 (stereo not given),inactive
17,O=C(O)c1cc(O)c2ccccc2c1O,inactive
18,CN1CCCCC1CCN1c2ccccc2Sc2ccc(S(C)=O)cc21 (stereo not given),inactive
19,CC(C)(C)C1CCC(=O)CC1,inactive
20,CC(=O)[C@H]1CC[C@H]2[C@@H]3CCC4=CC(=O)CC[C@]4(C)[C@H]3CC[C@]12C,inactive
